According to PubChem BioAssay (NCI):
Compounds without any hit were thinned out: in the full panel of roughly 83,000, 20% have a hit.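 Cell lines were cultured in 96-well plates, exposed to a single compound concentration, and assessed for percent growth 48 hours later.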 Calls of active or inactive are those of the source. The calls were made as follows: active = growth percent below 10; inactive = the rest.

What was measured:
Assay in all cases: NCI-60 one-dose screen, 48 h (100 = growth as untreated, 0 = no growth, -100 = all killed)
Conditions in all cases: 10 µM unless noted
SK-MEL-2 melanoma = test system: SK-MEL-2 melanoma
EKVX NSCLC = test system: EKVX NSCLC
SN12C renal = test system: SN12C renal
UO-31 renal = test system: UO-31 renal
TK-10 renal = test system: TK-10 renal
ACHN renal = test system: ACHN renal
CAKI-1 renal = test system: CAKI-1 renal
CCRF-CEM leukemia = test system: CCRF-CEM leukemia
MOLT-4 leukemia = test system: MOLT-4 leukemia
SR leukemia = test system: SR leukemia
RPMI-8226 leukemia = test system: RPMI-8226 leukemia
OVCAR-8 ovarian = test system: OVCAR-8 ovarian
OVCAR-5 ovarian = test system: OVCAR-5 ovarian
OVCAR-4 ovarian = test system: OVCAR-4 ovarian
SK-OV-3 ovarian = test system: SK-OV-3 ovarian
IGROV1 ovarian = test system: IGROV1 ovarian
OVCAR-3 ovarian = test system: OVCAR-3 ovarian
HS 578T breast = test system: HS 578T breast
NCI/ADR-RES ovarian = test system: NCI/ADR-RES ovarian
A498 renal = test system: A498 renal

Measured: growth

Nc1nc(Nc2ccccc2SSc2ccccc2Nc2nc(N)nc(-c3cccc(Cl)c3)n2)nc(-c2cccc(Cl)c2)n1
inactive: SK-MEL-2 melanoma 105% | EKVX NSCLC 90.5% | SN12C renal 62.1% | UO-31 renal 83.9% | TK-10 renal 154% | ACHN renal 88.8% | CAKI-1 renal 75.5% | CCRF-CEM leukemia 68.1% | MOLT-4 leukemia 80.4% | SR leukemia 39.3% | RPMI-8226 leukemia 89.6% | OVCAR-8 ovarian 90.7% | OVCAR-5 ovarian 97.5% | OVCAR-4 ovarian 120% | SK-OV-3 ovarian 133% | IGROV1 ovarian 69.7% | OVCAR-3 ovarian 96.2% | HS 578T breast 105% | NCI/ADR-RES ovarian 81.3%

O=C(c1ccccc1)c1ccc(Oc2ccc([N+](=O)[O-])cc2[N+](=O)[O-])cc1
active: IGROV1 ovarian 1.87% | NCI/ADR-RES ovarian 4.04%
inactive: SK-MEL-2 melanoma 34.9% | EKVX NSCLC 99.6% | SN12C renal 71.6% | UO-31 renal 48.7% | TK-10 renal 83.4% | ACHN renal 50.4% | CAKI-1 renal 27.3% | CCRF-CEM leukemia 27.4% | MOLT-4 leukemia 78.3% | SR leukemia 14.6% | RPMI-8226 leukemia 35.2% | OVCAR-8 ovarian 41.5% | OVCAR-5 ovarian 59.9% | OVCAR-4 ovarian 28.5% | SK-OV-3 ovarian 99.9% | HS 578T breast 90.7%

N#Cc1c(-c2ccccc2)cc(-c2ccccc2)n(CCC(=O)O)c1=O
active: SK-MEL-2 melanoma 9.85%
inactive: EKVX NSCLC 76.8% | SN12C renal 69.1% | UO-31 renal 63.1% | TK-10 renal 75.6% | ACHN renal 67.1% | CAKI-1 renal 46.4% | CCRF-CEM leukemia 54.9% | MOLT-4 leukemia 49.4% | SR leukemia 19.8% | RPMI-8226 leukemia 50.3% | OVCAR-8 ovarian 50.3% | OVCAR-5 ovarian 94.2% | OVCAR-4 ovarian 90.8% | SK-OV-3 ovarian 92% | IGROV1 ovarian 50.2% | OVCAR-3 ovarian 14.8% | HS 578T breast 58.2% | NCI/ADR-RES ovarian 33.7%

CC1c2ccccc2-c2ccccc2N1C (centres undefined)
inactive: SK-MEL-2 melanoma 101% | EKVX NSCLC 124% | SN12C renal 89.6% | UO-31 renal 70.7% | TK-10 renal 94.3% | ACHN renal 103% | CAKI-1 renal 95.7% | CCRF-CEM leukemia 101% | MOLT-4 leukemia 103% | SR leukemia 96.3% | RPMI-8226 leukemia 90.5% | OVCAR-8 ovarian 106% | OVCAR-5 ovarian 101% | OVCAR-4 ovarian 110% | SK-OV-3 ovarian 101% | IGROV1 ovarian 98.3% | OVCAR-3 ovarian 104% | HS 578T breast 112% | NCI/ADR-RES ovarian 108%

c1ccc(-c2oc(-c3ccccc3)c3ccccc23)cc1
inactive: SK-MEL-2 melanoma 104% | EKVX NSCLC 92.1% | SN12C renal 104% | UO-31 renal 110% | TK-10 renal 114% | ACHN renal 104% | CAKI-1 renal 74.7% | A498 renal 98.9% | CCRF-CEM leukemia 85.5% | SR leukemia 56.8% | OVCAR-8 ovarian 102% | OVCAR-5 ovarian 112% | SK-OV-3 ovarian 116% | IGROV1 ovarian 109% | OVCAR-3 ovarian 124% | HS 578T breast 97.7% | NCI/ADR-RES ovarian 96.5%

Nc1nc(Nc2ccccc2SSc2ccccc2Nc2nc(N)nc(-c3ccc(I)cc3)n2)nc(-c2ccc(I)cc2)n1
inactive: SK-MEL-2 melanoma 103% | EKVX NSCLC 52.2% | SN12C renal 23.4% | TK-10 renal 104% | ACHN renal 19.2% | CAKI-1 renal 59.7% | CCRF-CEM leukemia 50.3% | MOLT-4 leukemia 71.7% | SR leukemia 13.9% | RPMI-8226 leukemia 61.4% | OVCAR-8 ovarian 60.2% | OVCAR-5 ovarian 84.9% | OVCAR-4 ovarian 107% | SK-OV-3 ovarian 116% | IGROV1 ovarian 50.3% | OVCAR-3 ovarian 94.1% | HS 578T breast 89.1% | NCI/ADR-RES ovarian 49.6%
active: UO-31 renal -92.2%

COc1ccc2[nH]c(=O)c(CNc3ccc(Nc4nccc(-c5ccc(Cl)cc5)n4)cc3)cc2c1
inactive: SK-MEL-2 melanoma 87% | EKVX NSCLC 94% | SN12C renal 87.1% | UO-31 renal 64% | TK-10 renal 102% | ACHN renal 90.1% | CAKI-1 renal 97.6% | CCRF-CEM leukemia 75.7% | MOLT-4 leukemia 48.4% | SR leukemia 54% | RPMI-8226 leukemia 77.6% | OVCAR-5 ovarian 103% | OVCAR-4 ovarian 99.9% | SK-OV-3 ovarian 118% | IGROV1 ovarian 89.1% | OVCAR-3 ovarian 89.3% | HS 578T breast 101% | NCI/ADR-RES ovarian 92.5%
